Laboratory results published in PubChem BioAssay (NCATS).
Records with an inconclusive call do not appear. The source made the active and inactive calls. Calls come from the whole dose curve; as a rule, active = well fitted cell-killing curve with a large enough effect; inconclusive = small, poorly fitted or top-dose-only effect, or effect the other way; inactive = no such curve, though single readings can be large or run the other way.

What was measured:
[1] = Quantitative High-Throughput drug screen in 47 multiple myeloma cell lines against the NCATS MIPE library collection: XG6_PLB cell viability assay (AID 1919865); note: nearly all actives have a fitted effect of over 40% in size
Method in brief: (§1)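 ATP-based CellTiter-Glo luminescence after 48 h drug exposure (37 °C, 5% CO2) of 500 myeloma cells per well. DMSO-only wells set 100% viability, media-only wells 0%; MIPE 4.0 library added by pin tool.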

[2] = Quantitative High-Throughput drug screen in 47 multiple myeloma cell lines against the NCATS MIPE library collection: XG1_PLB cell viability assay (AID 1919866); note: nearly all actives have a fitted effect of over 35% in size
Method in brief: as §1

[3] = Quantitative High-Throughput drug screen in 47 multiple myeloma cell lines against the NCATS MIPE library collection: VP6_DJ cell viability assay (AID 1919867); note: nearly all actives have a fitted effect of over 40% in size
Method in brief: as §1

[4] = Quantitative High-Throughput drug screen in 47 multiple myeloma cell lines against the NCATS MIPE library collection: UTMC2_PLB cell viability assay (AID 1919868); settings: CellTiter-Glo ATP luminescence, 48 h; viability (% of DMSO control): at 45.8 µM (top of the series); note: nearly all actives have a fitted effect of over 55% in size
Method in brief: as §1

[5] = Quantitative High-Throughput drug screen in 47 multiple myeloma cell lines against the NCATS MIPE library collection: PE2_PLB cell viability assay (AID 1919869); note: nearly all actives have a fitted effect of over 35% in size
Method in brief: as §1

[6] = Quantitative High-Throughput drug screen in 47 multiple myeloma cell lines against the NCATS MIPE library collection: PCM6_Riken cell viability assay (AID 1919870); note: nearly all actives have a fitted effect of over 30% in size
Method in brief: as §1

[7] = Quantitative High-Throughput drug screen in 47 multiple myeloma cell lines against the NCATS MIPE library collection: OPM2_DSMZ cell viability assay (AID 1919872); note: nearly all actives have a fitted effect of over 30% in size
Method in brief: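 Luminescent ATP measurement with CellTiter-Glo gives viability, scaled between DMSO-only wells (100%) and media-only wells (0%). Cells, 500 per well, faced library compounds for 48 hours at 37C.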

[8] = Quantitative High-Throughput drug screen in 47 multiple myeloma cell lines against the NCATS MIPE library collection: KMS11_JCRBsus cell viability assay (AID 1919873); note: nearly all actives have a fitted effect of over 50% in size
Method in brief: as §1

[9] = Quantitative High-Throughput drug screen in 47 multiple myeloma cell lines against the NCATS MIPE library collection: KMS28BM_JCRB cell viability assay (AID 1919874); note: nearly all actives have a fitted effect of over 35% in size
Method in brief: as §1

[10] = Quantitative High-Throughput drug screen in 47 multiple myeloma cell lines against the NCATS MIPE library collection: RPMI8226_ATCC cell viability assay (AID 1919871); note: nearly all actives have a fitted effect of over 30% in size
Method in brief: as §1
Potency is the fitted concentration of half-maximal effect.

Structure (SMILES) | Potency [1] | Potency [2] | Potency [3] | Potency [4] | Potency [5] | Potency [6] | Potency [7] | Potency [8] | Potency [9] | Potency [10]
C=CCc1cccc(C=NNC(=O)CN2CCN(Cc3ccccc3)CC2)c1O | 9.35 µM (active) | 10.5 µM (active) | 7.43 µM (active) | 20.9 µM (active) | 20.9 µM (active) | 26.4 µM (active) | 16.6 µM (active) | 8.33 µM (active) | 7.43 µM (active) | –
NC1(C(=O)N[C@@H](CCO)c2ccc(Cl)cc2)CCN(c2ncnc3[nH]ccc23)CC1 | 20.9 µM (active) | 4.18 µM (active) | 0.235 µM (active) | 0.235 µM (active) | 5.9 µM (active) | 5.26 µM (active) | 13.2 µM (active) | – | 0.372 µM (active) | –
Clc1ccc(C2(c3ccc(-c4cn[nH]c4)cc3)CCNCC2)cc1 | 3.72 µM (active) | 18.7 µM (active) | 13.2 µM (active) | 0.148 µM (active) | 11.8 µM (active) | 6.62 µM (active) | 26.4 µM (active) | – | 16.6 µM (active) | –
Cc1ccc(S(=O)(=O)Nc2nc3ccccc3nc2Nc2ccc3nsnc3c2)cc1 | 0.0724 µM (active) | 0.575 µM (active) | 0.645 µM (active) | 1.02 µM (active) | – | – | – | 11.5 µM (active) | – | –
COc1ccc(-c2cc(=O)c3c(O)cc(O[C@@H]4O[C@H](CO[C@@H]5O[C@@H](C)[C@H](O)[C@@H](O)[C@@H]5O)[C@@H](O)[C@H](O)[C@@H]4O)cc3o2)cc1O | 9.35 µM (active) | 8.33 µM (active) | 14.8 µM (active) | – | 23.5 µM (active) | 11.8 µM (active) | inactive | – | – | inactive
Cc1cccc(Nc2nc(N[C@@H]3CCCC[C@H]3N)ncc2C(N)=O)c1 | 0.743 µM (active) | 9.35 µM (active) | 5.26 µM (active) | 9.35 µM (active) | 18.7 µM (active) | 7.43 µM (active) | – | 26.4 µM (active) | – | –
COc1cccc(OC)c1-c1cc(C(=O)NC2(C(=O)O)C3CC4CC(C3)CC2C4)nn1-c1ccnc2cc(Cl)ccc12 (stereo unspecified) | inactive | inactive | inactive | inactive | inactive | – | – | inactive | inactive | inactive
N[C@@H](CC(=O)N1CCn2c(nnc2C(F)(F)F)C1)Cc1cc(F)c(F)cc1F | inactive | inactive | inactive | – | 3.72 µM (active) | inactive | inactive | – | 4.69 µM (active) | –
O=C(C=Cc1ccc(O)cc1)c1ccc(O)cc1O | 18.7 µM (active) | 16.6 µM (active) | 18.7 µM (active) | – | 20.9 µM (active) | 16.6 µM (active) | – | 10.5 µM (active) | – | –
CCN1CCN(c2ccc(Nc3cc(N(C)C(=O)Nc4c(Cl)c(OC)cc(OC)c4Cl)ncn3)cc2)CC1 | 6.62 µM (active) | 11.8 µM (active) | 23.5 µM (active) | – | inactive | – | 0.209 µM (active) | inactive | – | inactive
CC(=O)O[C@]1(C(C)=O)CC[C@H]2[C@@H]3C=C(Cl)C4=CC(=O)[C@@H]5C[C@H]5[C@]4(C)[C@@H]3CC[C@@]21C | 4.18 µM (active) | 7.43 µM (active) | 7.43 µM (active) | – | 11.8 µM (active) | – | inactive | inactive | – | 20.9 µM (active)
CC=C(C(=CC)c1ccc(O)cc1)c1ccc(O)cc1 | 18.7 µM (active) | 16.6 µM (active) | 18.7 µM (active) | – | 20.9 µM (active) | 20.9 µM (active) | 18.7 µM (active) | – | – | –
CN1CCN(c2cccc(Nc3nc4c(-c5ccc(S(C)(=O)=O)cc5)cccn4n3)c2)CC1 | 0.833 µM (active) | 0.372 µM (active) | 0.743 µM (active) | – | 1.05 µM (active) | 7.43 µM (active) | – | – | 0.743 µM (active) | 9.35 µM (active)
O=C(Nc1ccccc1)Nc1ccc(-c2ccc(C(=O)[C@H]3CCC[C@H]3C(=O)O)cc2)cc1 | 4.69 µM (active) | 2.96 µM (active) | inactive | – | inactive | – | inactive | inactive | inactive | inactive
CNc1nc(-c2ccc3c(N)n[nH]c3c2)cc(N2C[C@@H](C(=O)NC3CCCCC3)CC[C@@H]2C)n1 | 20.9 µM (active) | 20.9 µM (active) | 5.9 µM (active) | – | 6.62 µM (active) | 18.7 µM (active) | 23.5 µM (active) | 5.26 µM (active) | 23.5 µM (active) | –
CC(C)n1c(C=C[C@H](O)C[C@H](O)CC(=O)O)c(-c2ccc(F)cc2)c2ccccc21 | 16.6 µM (active) | 4.69 µM (active) | 16.6 µM (active) | – | 14.8 µM (active) | – | – | – | – | 18.7 µM (active)
CC[C@H](C)n1cc(C)c2c(C(=O)NCc3c(C)cc(C)[nH]c3=O)cc(-c3ccc(N4CCNCC4)nc3)cc21 | 16.6 µM (active) | 9.35 µM (active) | 11.8 µM (active) | – | 23.5 µM (active) | – | – | 23.5 µM (active) | 23.5 µM (active) | 26.4 µM (active)
Cc1cnc(CNC(=O)c2c(=O)c3ccc(N4CCCN(C)CC4)nc3n3c2sc2ccccc23)cn1 | 5.12 µM (active) | inactive | inactive | – | inactive | – | – | inactive | inactive | 8.12 µM (active)
CC(C)C[C@@H](N)[C@H](O)C(=O)N[C@H](C(=O)N[C@H](C(=O)N[C@@H](CC(=O)O)C(=O)O)C(C)C)C(C)C | 7.43 µM (active) | 2.64 µM (active) | 5.26 µM (active) | – | 18.7 µM (active) | – | inactive | – | – | inactive
CC(=O)Nc1cccc(-n2c(=O)n(C3CC3)c(=O)c3c(Nc4ccc(I)cc4F)n(C)c(=O)c(C)c32)c1 | 0.332 µM (active) | 0.0418 µM (active) | inactive | – | 0.296 µM (active) | – | – | – | inactive | 1.66 µM (active)
C[C@H]1O[C@@H](n2cc(F)c(=O)[nH]c2=O)[C@H](O)[C@H]1O | inactive | 8.33 µM (active) | 0.59 µM (active) | – | 1.87 µM (active) | 8.33 µM (active) | inactive | – | inactive | 9.35 µM (active)
Nc1ncnc2c1ncn2[C@@H]1O[C@H](CO)[C@@H](O)[C@@H]1O | 2.64 µM (active) | 0.935 µM (active) | 0.166 µM (active) | – | 14.8 µM (active) | 1.18 µM (active) | – | 5.26 µM (active) | 0.935 µM (active) | inactive
O=c1[nH]nc(OCCCc2ccc(Cl)cc2)c(NCc2cccnc2)c1Br | 2.96 µM (active) | 9.35 µM (active) | 9.35 µM (active) | – | 9.35 µM (active) | 4.69 µM (active) | 23.5 µM (active) | – | 20.9 µM (active) | 20.9 µM (active)
NC(=O)c1nnn(Cc2cc(Cl)c(C(=O)c3ccc(Cl)cc3)c(Cl)c2)c1N | 18.7 µM (active) | 20.9 µM (active) | 20.9 µM (active) | – | 23.5 µM (active) | – | – | 16.6 µM (active) | – | 14.8 µM (active)
CCCC1OC2C[C@@H]3[C@H]4CCC5=CC(=O)C=C[C@]5(C)[C@H]4C(O)C[C@]3(C)[C@]2(C(=O)CO)O1 (stereo partly specified) | inactive | inactive | inactive | – | inactive | – | – | 0.0015 µM (active) | – | –
O=C(CCCN1CCN(c2ccc(F)cc2)CC1)NC1c2ccccc2CSc2ccccc21 (stereo unspecified) | 14.8 µM (active) | 11.8 µM (active) | 7.43 µM (active) | – | 13.2 µM (active) | 14.8 µM (active) | – | 10.5 µM (active) | 11.8 µM (active) | –
